Calls of active or inactive are those of the source.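 Rule for the calls: active = fitted half-maximal signal drop concentration below 100 µM; inactive = the rest.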
Biological target: ATP-binding cassette sub-family B member 6 (Homo sapiens) (UniProt Q9NP58)
Test: ABCB6 transporter inhibitors, porphyrin accumulation, dose response, flow cytometry, K562-ABCB6 cells, powder set 01 (AID 651663)
Conditions: 1 h; series mostly up to 100 µM

Chain of ATP-binding cassette sub-family B member 6 (Homo sapiens) (Q9NP58 whole entry, looked up): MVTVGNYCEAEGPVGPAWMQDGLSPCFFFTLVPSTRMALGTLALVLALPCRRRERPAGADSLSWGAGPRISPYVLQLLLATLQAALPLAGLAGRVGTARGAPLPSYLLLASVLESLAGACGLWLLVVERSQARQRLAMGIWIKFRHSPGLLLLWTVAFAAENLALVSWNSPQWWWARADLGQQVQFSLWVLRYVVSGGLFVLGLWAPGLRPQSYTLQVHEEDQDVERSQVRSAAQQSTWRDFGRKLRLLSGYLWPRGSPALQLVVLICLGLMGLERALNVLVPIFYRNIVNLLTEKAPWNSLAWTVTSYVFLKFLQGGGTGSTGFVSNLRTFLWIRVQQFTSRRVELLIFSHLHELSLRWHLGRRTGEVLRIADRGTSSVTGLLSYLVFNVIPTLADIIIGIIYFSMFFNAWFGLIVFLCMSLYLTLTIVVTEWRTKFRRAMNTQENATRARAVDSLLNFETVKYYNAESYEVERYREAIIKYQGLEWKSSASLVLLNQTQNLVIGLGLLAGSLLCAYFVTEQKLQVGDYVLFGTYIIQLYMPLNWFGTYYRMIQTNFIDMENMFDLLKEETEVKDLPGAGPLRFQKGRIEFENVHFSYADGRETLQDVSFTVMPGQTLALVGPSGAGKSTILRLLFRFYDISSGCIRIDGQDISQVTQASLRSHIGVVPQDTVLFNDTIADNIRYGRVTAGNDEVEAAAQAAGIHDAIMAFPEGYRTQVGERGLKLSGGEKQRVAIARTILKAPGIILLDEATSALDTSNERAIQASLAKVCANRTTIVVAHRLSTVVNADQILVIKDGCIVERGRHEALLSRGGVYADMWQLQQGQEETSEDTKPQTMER

outcome, inactive:
CC(=O)Nc1ccc(NC(=O)c2nc(S(=O)(=O)Cc3ccccc3)ncc2Cl)cc1, CC(=O)Nc1ccc(NC(=O)c2nc(S(=O)(=O)Cc3cccc(C)c3)ncc2Cl)cc1, CCc1ccc(NC(=O)c2nc(S(=O)(=O)Cc3ccccc3)ncc2Cl)cc1, CCOc1ccccc1NC(=O)c1nc(S(=O)(=O)Cc2cccc(C)c2)ncc1Cl

From PubChem BioAssay AID651663 (NMMLSC, 2012)
